Where a name gives a salt, the structure may show the parent alone. ± gives the standard deviation of the averaged measurements.
Columns and labels:
[1] = test system: Saccharomyces cerevisiae BY4741 SeMeCo community; test: mean cell size (pixel area) (pixels); higher = larger cells; settings: 10 µM; 24 h; SM minimal medium
How it was run: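 A four-plasmid fluorescent Saccharomyces cerevisiae BY4741 community was tested; each plasmid complements one auxotrophy and carries a fluorescent marker. An overnight preculture at OD600 = 1.0 was diluted to OD600 = 0.3, and 70 µl was added to 384-well plates acoustically predosed with drug (final 10 µM) in SM medium for 24 h. Cells were fixed with paraformaldehyde and imaged by automated confocal microscopy, with analysis in Harmony. Mean cell pixel area per well is averaged over 3 replicates. Same SeMeCo high-content imaging drug screen: Selleck FDA-approved drugs at 10 µM, 24 h in SM medium, 384-well plates, 3 replicates.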

[2] = test system: Saccharomyces cerevisiae BY4741 SeMeCo community; test: z-score of prototroph abundance vs DMSO median; higher = larger share of this subpopulation than in DMSO controls; settings: 10 µM; 24 h; SM minimal medium; subpopulation (auxotrophy): Prototroph
How it was run: (§1)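 A Saccharomyces cerevisiae BY4741 community carried four plasmids, each restoring one auxotrophy and encoding a distinct fluorescent protein. It was pre-grown overnight to OD600 1.0, diluted to 0.3, and 70 µl was added to 384-well plates acoustically predosed with library drugs (10 µM final), then grown 24 h in minimal SM medium. Cells were paraformaldehyde-fixed and imaged by automated confocal microscopy, with single-auxotroph fluorescent strains setting thresholds and autofluorescence correction. Each subpopulation's abundance was scored as a z-score against the vehicle-well median.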

[3] = test system: Saccharomyces cerevisiae BY4741 SeMeCo community; test: z-score of subpopulation abundance vs DMSO median, subpopulation auxotrophic for M; higher = larger share of this subpopulation than in DMSO controls; settings: 10 µM; 24 h; SM minimal medium; subpopulation (auxotrophy): M
How it was run: as §1

[4] = test system: Saccharomyces cerevisiae BY4741 SeMeCo community; test: z-score of subpopulation abundance vs DMSO median, subpopulation auxotrophic for L; higher = larger share of this subpopulation than in DMSO controls; settings: 10 µM; 24 h; SM minimal medium; subpopulation (auxotrophy): L
How it was run: as §1

[5] = test system: Saccharomyces cerevisiae BY4741 SeMeCo community; test: z-score of subpopulation abundance vs DMSO median, subpopulation auxotrophic for H; higher = larger share of this subpopulation than in DMSO controls; settings: 10 µM; 24 h; SM minimal medium; subpopulation (auxotrophy): H
How it was run: as §1

[6] = test system: Saccharomyces cerevisiae BY4741 SeMeCo community; test: z-score of subpopulation abundance vs DMSO median, subpopulation auxotrophic for LU; higher = larger share of this subpopulation than in DMSO controls; settings: 10 µM; 24 h; SM minimal medium; subpopulation (auxotrophy): LU
How it was run: as §1

[7] = test system: Saccharomyces cerevisiae BY4741 SeMeCo community; test: z-score of subpopulation abundance vs DMSO median, subpopulation auxotrophic for LM; higher = larger share of this subpopulation than in DMSO controls; settings: 10 µM; 24 h; SM minimal medium; subpopulation (auxotrophy): LM
How it was run: as §1

[8] = test system: Saccharomyces cerevisiae BY4741 SeMeCo community; test: z-score of subpopulation abundance vs DMSO median, subpopulation auxotrophic for HM; higher = larger share of this subpopulation than in DMSO controls; settings: 10 µM; 24 h; SM minimal medium; subpopulation (auxotrophy): HM
How it was run: as §1

[9] = test system: Saccharomyces cerevisiae BY4741 SeMeCo community; test: z-score of subpopulation abundance vs DMSO median, subpopulation auxotrophic for HU; higher = larger share of this subpopulation than in DMSO controls; settings: 10 µM; 24 h; SM minimal medium; subpopulation (auxotrophy): HU
How it was run: as §1

[10] = test system: Saccharomyces cerevisiae BY4741 SeMeCo community; test: z-score of subpopulation abundance vs DMSO median, subpopulation auxotrophic for UM; higher = larger share of this subpopulation than in DMSO controls; settings: 10 µM; 24 h; SM minimal medium; subpopulation (auxotrophy): UM
How it was run: as §1

[11] = test system: Saccharomyces cerevisiae BY4741 SeMeCo community; test: z-score of subpopulation abundance vs DMSO median, subpopulation auxotrophic for HL; higher = larger share of this subpopulation than in DMSO controls; settings: 10 µM; 24 h; SM minimal medium; subpopulation (auxotrophy): HL
How it was run: as §1

[12] = test system: Saccharomyces cerevisiae BY4741 SeMeCo community; test: z-score of subpopulation abundance vs DMSO median, subpopulation auxotrophic for HLU; higher = larger share of this subpopulation than in DMSO controls; settings: 10 µM; 24 h; SM minimal medium; subpopulation (auxotrophy): HLU
How it was run: as §1

[13] = test system: Saccharomyces cerevisiae BY4741 SeMeCo community; test: z-score of subpopulation abundance vs DMSO median, subpopulation auxotrophic for HLM; higher = larger share of this subpopulation than in DMSO controls; settings: 10 µM; 24 h; SM minimal medium; subpopulation (auxotrophy): HLM
How it was run: as §1

[14] = test system: Saccharomyces cerevisiae BY4741 SeMeCo community; test: z-score of subpopulation abundance vs DMSO median, subpopulation auxotrophic for HUM; higher = larger share of this subpopulation than in DMSO controls; settings: 10 µM; 24 h; SM minimal medium; subpopulation (auxotrophy): HUM
How it was run: as §1

[15] = test system: Saccharomyces cerevisiae BY4741 SeMeCo community; test: z-score of subpopulation abundance vs DMSO median, subpopulation auxotrophic for LUM; higher = larger share of this subpopulation than in DMSO controls; settings: 10 µM; 24 h; SM minimal medium; subpopulation (auxotrophy): LUM
How it was run: as §1

[16] = test system: Saccharomyces cerevisiae BY4741 SeMeCo community; test: z-score of subpopulation abundance vs DMSO median, subpopulation auxotrophic for HLUM; higher = larger share of this subpopulation than in DMSO controls; settings: 10 µM; 24 h; SM minimal medium; subpopulation (auxotrophy): HLUM
How it was run: as §1

[17] = test system: Saccharomyces cerevisiae BY4741 SeMeCo community; test: z-score of subpopulation abundance vs DMSO median, subpopulation auxotrophic for U; higher = larger share of this subpopulation than in DMSO controls; settings: 10 µM; 24 h; SM minimal medium; subpopulation (auxotrophy): U
How it was run: as §1

Compound	mean cell size [1]	z-score of prototroph abundance [2]	z-score of subpopulation abundance [3]	z-score of subpopulation abundance [4]	z-score of subpopulation abundance [5]	z-score of subpopulation abundance [6]	z-score of subpopulation abundance [7]	z-score of subpopulation abundance [8]	z-score of subpopulation abundance [9]	z-score of subpopulation abundance [10]	z-score of subpopulation abundance [11]	z-score of subpopulation abundance [12]	z-score of subpopulation abundance [13]	z-score of subpopulation abundance [14]	z-score of subpopulation abundance [15]	z-score of subpopulation abundance [16]	z-score of subpopulation abundance [17]
CCN(CC)CCOC(=O)c1ccc(N)cc1Cl [Chloroprocaine HCl]	12.51 ± 0.1	-0.55	0.42	0.95	-0.3	0.13	0.62	-0.02	-0.26	0.74	-0.09	0.39	-0.23	0.14	0.45	0.58	–
CN(C)CCC=C1c2ccccc2C(C)(C)c2ccccc21 [Melitracen hydrochloride]	12 ± 0.24	1	-0.28	-0.61	-1.7	-0.8	-0.58	-0.45	-0.73	-0.21	-1.23	-1.72	-1.11	-0.78	-0.83	-0.56	–
Nc1ccc(S(N)(=O)=O)cc1 [Sulfanilamide]	12.4 ± 0.23	0.43	-0.87	-1.4	-0.45	-0.14	-1.02	-0.8	-1.15	–	-1.05	-1.52	-0.21	0.6	–	-0.65	0.22
CN[C@@H]1[C@H](O)[C@H](NC)[C@H]2O[C@@]3(O)C(=O)C[C@@H](C)O[C@H]3O[C@@H]2[C@H]1O [Spectinomycin 2HCl]	12.6 ± 0.18	-0.2	-0.21	-1.34	-0.79	-0.16	-1.03	-0.56	0.25	0.51	-0.34	0.02	-0.57	-0.21	–	-0.32	0.77
CC(C(=O)O)c1ccc(C(=O)c2cccs2)cc1 (stereo unspecified) [Suprofen]	12.4 ± 0.17	0.24	-0.68	0.48	-0.25	-0.41	0.42	-0.73	-0.02	-0.8	-0.36	0.03	-0.28	-1.16	–	-0.2	-0.1
Cc1cccc(C)c1NC(=O)C1CCCCN1C (stereo unspecified) [Mepivacaine]	12.2 ± 0.28	–	0.42	-0.3	-1.62	-0.35	0.4	-0.49	-0.53	0.24	–	0.12	-0.7	-0.62	–	-0.41	0.11
Cn1cc(C(=O)[C@@H]2CCc3[nH]cnc3C2)c2ccccc21 [Ramosetron Hydrochloride]	12.6 ± 0.16	-0.53	0.56	-0.44	-0.29	0.85	0.12	0.78	-0.53	0.33	-0.22	0.86	1.18	-0.01	0.32	0.88	–
CCCCOc1ccc(C(=O)CCN2CCCCC2)cc1 [Dyclonine HCl]	12.2 ± 0.23	0.35	0.29	0.13	-0.1	-0.73	0.14	-0.09	0.17	-0.42	-0.74	-0.26	-0.52	0.17	-0.27	-0.65	–
C#C[C@]1(O)CC[C@H]2[C@@H]3CCC4=CCCC[C@@H]4[C@H]3CC[C@@]21C [Lynestrenol]	12.5 ± 0.23	0.17	-1.23	-0.78	–	-0.82	-0.94	-0.19	0.4	0.5	-0.15	-0.88	-0.46	0.15	–	-0.6	1.07
CCCCNc1ccc(C(=O)OCCN(C)C)cc1 [Tetracaine HCl]	12.52 ± 0.015	–	0.03	-0.03	-0.2	1.2	0.43	0.5	0.08	–	0	-0.27	0.52	0.58	0	0.94	0.72
CCc1nn(CCCN2CCN(c3cccc(Cl)c3)CC2)c(=O)n1CCOc1ccccc1 [Nefazodone hydrochloride]	12.38 ± 0.1	–	-0.42	0.67	2.06	0.49	-0.3	0.55	0.21	-0.31	0.71	0.16	0.6	-0.23	–	0.44	-0.01
Nc1nnc(-c2cccc(Cl)c2Cl)c(N)n1 [Lamotrigine]	12.37 ± 0.07	-1.13	0.91	2.5	0.08	0.85	1.83	1.25	-0.39	0.01	1.44	0.23	0.44	0.8	1.86	1.58	–
NC(=N\CCCCCC/N=C(N)/N=C(\N)Nc1ccc(Cl)cc1)/N=C(\N)Nc1ccc(Cl)cc1 [Chlorhexidine diacetate]	11.5 ± 0.11	1.46	-2.47	-0.29	–	-1.43	-0.7	-1.35	-0.08	-1.2	1.03	1.21	1.2	-0.61	–	2.97	-0.99
c1ccc(C2CN3CCSC3=N2)cc1 (stereo unspecified) [Tetramisole HCl]	11.9 ± 0.12	–	-0.44	0.54	-0.14	-0.21	0.13	-0.54	0.01	0.02	0.08	0.35	-0.45	-0.09	–	0.92	-0.11

Source: the supplement of paper PMC8975748
